In all, about 310,000 compounds went through this assay and about 14,000 (4.5%) showed an effect of 50% or more. The effect is printed as a negative number. The full list was thinned out, with strong results kept by preference.
These molecules were tested against human ether-à-go-go-related gene (hERG) potassium channel (human, UniProt Q12809) (assay: primary screen, population patch clamp on CHO cells stably expressing hERG; higher = less effect of the substance).
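Also: peak tail current of the secondary pulse compared with the same well before compound.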

human ether-à-go-go-related gene (hERG) potassium channel, sequence (Q12809 whole entry, looked up): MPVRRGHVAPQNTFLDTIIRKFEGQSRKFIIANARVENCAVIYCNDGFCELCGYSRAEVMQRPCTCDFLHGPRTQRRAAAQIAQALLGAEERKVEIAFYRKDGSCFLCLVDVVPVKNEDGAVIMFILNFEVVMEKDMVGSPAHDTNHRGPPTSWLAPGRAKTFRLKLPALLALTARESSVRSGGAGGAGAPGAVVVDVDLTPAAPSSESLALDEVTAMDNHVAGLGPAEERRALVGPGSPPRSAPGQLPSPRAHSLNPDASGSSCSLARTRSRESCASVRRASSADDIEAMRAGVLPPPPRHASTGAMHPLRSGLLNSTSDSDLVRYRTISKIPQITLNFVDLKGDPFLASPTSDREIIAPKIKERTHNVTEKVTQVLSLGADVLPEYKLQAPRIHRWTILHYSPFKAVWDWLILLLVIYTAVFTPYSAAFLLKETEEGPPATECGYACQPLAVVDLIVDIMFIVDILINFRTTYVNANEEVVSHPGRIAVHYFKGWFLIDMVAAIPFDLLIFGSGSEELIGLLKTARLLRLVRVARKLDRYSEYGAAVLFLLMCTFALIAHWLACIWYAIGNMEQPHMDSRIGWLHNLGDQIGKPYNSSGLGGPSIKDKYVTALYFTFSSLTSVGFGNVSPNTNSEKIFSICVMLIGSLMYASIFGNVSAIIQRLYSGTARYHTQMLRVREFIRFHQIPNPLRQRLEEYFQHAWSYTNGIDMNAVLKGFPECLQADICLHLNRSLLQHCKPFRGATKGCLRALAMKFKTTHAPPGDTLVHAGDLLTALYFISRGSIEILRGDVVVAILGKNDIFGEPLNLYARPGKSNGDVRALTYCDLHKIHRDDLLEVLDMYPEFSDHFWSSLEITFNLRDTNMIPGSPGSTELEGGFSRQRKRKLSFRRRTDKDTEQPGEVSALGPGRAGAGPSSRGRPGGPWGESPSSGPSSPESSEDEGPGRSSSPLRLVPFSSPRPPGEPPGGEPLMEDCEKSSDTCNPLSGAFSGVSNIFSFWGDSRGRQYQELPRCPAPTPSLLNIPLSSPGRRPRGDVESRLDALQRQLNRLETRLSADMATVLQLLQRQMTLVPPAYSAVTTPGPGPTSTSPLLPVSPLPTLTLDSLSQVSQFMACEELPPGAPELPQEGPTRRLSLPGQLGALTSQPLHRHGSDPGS

SMILES	hERG current change (%, negative = inhibition) at 10uM
CCCN1CCC(Oc2cccc(C(=O)NCCc3ccccc3)c2)CC1	-66%
O=C(CSc1nnc(-c2c[nH]c3ccccc23)n1-c1ccc(F)cc1)NCc1ccco1	-22%
CC(C)CN(C(=O)CSc1n[nH]c(-c2cccs2)n1)C1CCS(=O)(=O)C1 (centres unmarked)	-2.69%
CCCN(C(=O)c1c(-c2ccccc2)noc1C)c1c(N)n(Cc2ccccc2)c(=O)[nH]c1=O	1.43%
CN1CCN(CC(O)Cn2c3ccccc3c3ccccc32)CC1.O=C(O)C(=O)O (centres unmarked)	3.46%
COc1cc(C(=O)NCC(=O)N/N=C/c2c(C)[nH]c3ccccc23)cc(OC)c1OC	15.7%
CCOc1ccc(/C(CCC(=O)O)=N/NC(=S)NC(C)C)cc1	14.1%
O=C(CSc1ccc2nnc(-c3cccc(F)c3)n2n1)NCc1ccco1	-65.5%
CC(=O)Nc1ccc(/C=N/N2CCCCC2)cc1	16.5%
CCOC(=O)C1CCN(C(=O)c2cc(OCC)c(OCC)c(OCC)c2)CC1	-3.3%
CC(=O)Nc1ccccc1NC(=O)COc1cccc2ccccc12	18.9%
COc1ccc(C(=O)Nc2ccc(C(=O)NCCc3ccc(OC)c(OC)c3)cc2)cc1	30.5%
COc1ccc(CC(=O)NCC2CCCN(Cc3ccc(OC(F)(F)F)cc3)C2)cc1 (centres unmarked)	-63.7%
O=C(O)c1ccc(Cl)c2c1C1C=CCC1C(c1ccccn1)N2 (centres unmarked)	7.76%
COc1cccc(CC2(CO)CCCN(Cc3ccc(-c4ccco4)cc3)C2)c1 (centres unmarked)	-3.75%
CCCCN(C)CCNC(=O)CCn1nc(-c2ccc(Cl)cc2)ccc1=O	-67.1%
Cc1ccc(N2C(=O)CC(=O)NC2=O)c(C)c1	17.2%
O=C(OCC(=O)c1c[nH]c2ccccc12)c1cc2ccccc2cc1O	1.38%
COc1ccc(C(=O)OCC(=O)NC2CC2)cc1S(=O)(=O)N(C)Cc1ccccc1	-53.8%

SMILES	hERG current change (%, negative = inhibition) at 10uM
O=C(c1ccc(CNS(=O)(=O)c2ccccc2)cc1)N1CCN(c2ccccn2)CC1	-28.5%
COc1ccc(C)cc1S(=O)(=O)NCC(c1ccc2c(c1)OCO2)N1CCOCC1 (centres unmarked)	-13.6%
COc1ccc(OCC(=O)Nc2ccccc2N2CCN(C)CC2)cc1	-38.6%
COc1cc(C(CC(=O)Nc2ccccn2)N2Cc3ccccc3C2=O)cc(OC)c1OC (centres unmarked)	-11.5%
CCOP(=O)(c1ccccc1)c1nc(-c2ccc(F)cc2)oc1N1CCCCC1 (centres unmarked)	-56.6%
O=C(c1cc(C2CC2)nn1-c1ccccc1)N1CCN(S(=O)(=O)c2cccc(F)c2)CC1	-28.1%
CC(C)c1ccc(OCC(O)CNC(C)c2ccccc2)cc1.Cl (centres unmarked)	-65.3%
CCOC(=O)N1CCN(C(=O)c2ccc(Oc3ccc([N+](=O)[O-])cc3)cc2)CC1	-68.3%
CCOc1ccc(Br)cc1CNCc1cccnc1	-10.2%
COc1ccc(CC(=O)N2CCc3cc(OC)c(OC)cc3C2O)cc1OC (centres unmarked)	8.05%
CCOc1ccccc1CN1CCN(Cc2cc3ccccc3[nH]2)CC1CCO (centres unmarked)	-59.3%
COc1ccc(/C=C(/NC(=O)c2ccccc2)C(=O)N2CCCCC2)cc1	-1.39%
O=C(COC(=O)c1cc([N+](=O)[O-])ccc1N1CCOCC1)Nc1cc(F)ccc1F	-49.8%
CC(C)CC(C(=O)N1CCc2ccccc2C1)N1C(=O)c2ccccc2C1=O (centres unmarked)	-50.3%
COc1ccc(C(CC(=O)O)c2ccc3c(c2)OCO3)cc1 (centres unmarked)	14.7%
O=C(c1ccc(Br)o1)N1CCN(Cc2ccccc2Cl)CC1	-12.6%
COc1ccc(/C(C)=N/NC(=O)c2nnn(-c3nonc3N)c2-c2ccccc2)cc1	19.8%
CC1CCCCC1NC(=O)Cn1c(CN2CCCCC2)nc2ccccc2c1=O (centres unmarked)	-24.6%
c1ccc(SCc2cn3cccnc3n2)nc1	15.1%

SMILES	hERG current change (%, negative = inhibition) at 10uM
Cc1occc1-c1nnc(SCC(=O)N2CCN(c3ccc(F)cc3)CC2)n1C	-58.5%
N#Cc1ccc(Oc2ccc(S(=O)(=O)N3CCCC3)cn2)cc1	-35.8%
CCN(CC)CCCN1C(=O)C(=O)/C(=C(/O)c2ccc3c(c2)OCCO3)C1c1ccco1 (centres unmarked)	-6.06%
O=C1N(Cc2cccnc2)C[C@@H]2C[C@@H](c3ccccc3C#Cc3ccccc3)N3CCC[C@@]123	-69.5%
CCOC(=O)c1[nH]c2c(c1C)C(=O)CC(c1ccc(OC)c(OC)c1)C2 (centres unmarked)	-9.84%
COc1ccc(CN2CCN(S(=O)(=O)c3ccc(F)cc3)CC2)cc1OC.O=C(O)C(=O)O	7.33%
CN(C)c1ccc(C(CNS(=O)(=O)c2ccc([N+](=O)[O-])cc2)N2CCOCC2)cc1 (centres unmarked)	-25.9%
CCN(CC)c1ccc(NC(=O)COc2ccc(N(C)S(=O)(=O)c3cccs3)cc2)cc1	8.15%
COc1ccc(C(=O)Nc2ccc(N3CCOCC3)cc2)cc1S(=O)(=O)NC1CCCC1	13.1%
Cc1ccc(SCC(=O)Nc2cccc(C(=O)NC(C)(C)C)c2)cc1	4.17%
O=C(c1cc2ncc(CCCl)cn2n1)N1CCCCCC1	8.53%
O=c1[nH]c(-c2ccc(Cl)cc2)cs1	9.25%
COc1ccc(C(=O)NC2CCC(O)CC2)cc1S(=O)(=O)NCc1ccc(Cl)cc1 (centres unmarked)	-6.07%
CCOC(=O)C1CCN(C(=O)C2CCN(C(=O)c3ccc([N+](=O)[O-])cc3)CC2)CC1	-69.3%
CCCCC[n+]1ccn(C2=C([O-])c3ccccc3C(=O)/C2=N\S(=O)(=O)c2ccc(Br)cc2)c1	-39.1%
CC1CN(c2ccc(Cl)cc2[N+](=O)[O-])CCN1S(C)(=O)=O (centres unmarked)	-41.2%
Cc1c(C(N)=O)sc(N)c1C(=O)OC(C)C	9.72%
CCCCOC(=O)Nc1cc(Cl)ccc1C	1.24%

Reference: publication PMC4336329 (PLoS ONE, 2015)
